According to PubChem BioAssay (NCI):
About 83,000 compounds went through this panel and 20% of them were active in at least one assay; those are over-represented in the sample as a whole.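 Cells were grown in 96-well plates and exposed to the test compound at a single concentration for 48 hours; results are reported as percent growth, with values below 10 considered active.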 A number with no mark means an inactive call. Calls of active or inactive are those of the source.

What follows are compounds tested on HL-60(TB) leukemia (assay: NCI-60 one-dose screen, 48 h (100 = growth as untreated, 0 = no growth, -100 = all killed)). Conditions: 10 µM unless noted.

Row | Compound | growth
1 | CC(=O)C[n+]1cccc2c3ccccc3ccc21 | 85%
2 | Cc1ccc(C(=O)CSc2nc3ccc(F)cc3c(=O)n2-c2ccc(Cl)cc2)cc1 | 117%
3 | CN(C)c1nc(NCCNS(=O)(=O)c2ccc(C(=O)/C=C/c3ccc(F)cc3)cc2)nc(N2CCOCC2)n1 | -20.3% (active)
4 | O=C(/C=C/c1ccc(-c2ccccc2)cc1)c1nc2ccccc2n1Cc1ccc(F)cc1 | 21.1%
5 | Cn1cc(-c2cc(N)n3nc(-c4c[nH]c5ccccc45)cc3n2)c2cc(F)ccc21 | 7.1% (active)
6 | O=c1[nH]c2ccccc2cc1CSc1ccc(Nc2nccc(-c3ccc4ccccc4c3)n2)cc1 | 92.5%
7 | CC1=C(C(=O)OCc2ccccc2)C(c2cccc3ccccc23)n2c(nc3ccccc32)N1 (stereo not drawn) | 1.4% (active)
8 | COc1cc(CNC(=O)C[C@H](C)CCC=C(C)C)ccc1OCc1cn(-c2ccccc2F)nn1 | 91.5%
9 | Cc1cc(=O)oc2cc(OCCCCOc3ccc(/C=C/C(=O)Nc4cccc(Cl)c4)cc3)ccc12 | 97.3%
10 | N#Cc1c(-c2ccc(Br)cc2)nc2n[nH]c(-c3ccc(Br)cc3)c2c1-c1ccc(C(F)(F)F)cc1 | -26.2% (active)
11 | COc1cc(-c2ccc(/C=N/NC(=O)c3[nH]c4ccc(Br)cc4c3-c3ccccc3)o2)cc(OC)c1OC | 99.3%
12 | O=C(COc1ccc(/C=C2/C(=O)Nc3ccc(Cl)cc32)cc1)Nc1ccc(Br)cc1 | 10.3%
13 | O=C(Nc1cc(Cl)cc(Cl)c1)Nc1cc(Cl)cc(Cl)c1 | -15.1% (active)
